# In PubChem BioAssay AID602393 (Broad Institute, 2012):
# About 7,000 (2%) of roughly 350,000 compounds were called active. Many of the other results were omitted from the sample, so actives are more common in it than they were. Values without a mark were called inactive. Cut-off read from the data, not from the text of the source: active = activation above about 40%; inconclusive = no clear call, values can overlap the other calls; inactive = below that.
# Experiment: Bmi1 luciferase reporter increase in mESCs, primary screen, esBAF inhibitor project, mouse ES cells, Bmi1 luciferase knock-in, single point (AID 602393);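 note: 0% = median of the plate's neutral control wells and 100% = double that signal; a rise in the Bmi1 reporter signal indicates esBAF inhibition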
# Conditions: 24 h, at 12.5 µM, active compounds read high, 100% = twice the neutral-well signal
row,SMILES,reporter increase
1,COc1cc(/C=N/N2CCN(c3ccccc3)CC2)ccc1OC(C)=O,7.78%
2,O=C(NCCc1c[nH]c2ccccc12)c1cccc(Br)c1,11.6%
3,CCOC(=O)c1cc(-c2sc(NC(=O)c3ccccc3)nc2C)n(CCO)n1,12.3%
4,O=C(NC1CCCC1)[C@H]1[C@H](CO)[C@H]2Cn3c(ccc(-c4ccccc4F)c3=O)[C@@H]1N2C(=O)CC1CC1,-2.95%
5,Cc1noc(C)c1NC(=O)Nc1ccc2c(c1)C(=O)N([C@H](C)CO)C[C@H](C)[C@H](CN(C)Cc1ccc(C(=O)O)cc1)OCCCC[C@H](C)O2,-3.6%
6,O=C(C[C@H]1CC[C@@H](NC(=O)Cc2ccccn2)[C@H](CO)O1)NCCc1ccccc1,3.63%
7,Oc1cccc(CCc2ccccn2)c1,45.8% (active)
8,CO[C@H]1CN(C)C(=O)c2ccc(NS(=O)(=O)c3cn(C)cn3)cc2OC[C@@H](C)N(C)C[C@@H]1C,-7.11%
9,Clc1ccccc1-c1cc(COc2ccc3ccccc3c2)no1,9.3%
10,O=C(Cc1ccccc1)Nc1ccc(C(=O)Nc2ccccc2C(=O)O)cc1,-1.37%
11,COCC(=O)N(C)C[C@@H]1Oc2cc(C3=CCCC3)ccc2S(=O)(=O)N([C@@H](C)CO)C[C@H]1C,0.332%
12,O=C(Nc1ccc(N2CCOCC2)cc1)c1ccc2c(c1)OCO2,39.9%
13,O=C(Nc1ccc(Cl)cc1)c1csc([C@@H]2O[C@H](CO)[C@H](O)[C@H](O)[C@H]2O)n1,-3.58%
14,COc1ccc(/C=C/C(=O)c2cc(Br)ccc(=O)c2O)cc1,-9.92%
15,C/C=C/c1cnc2c(c1)C(=O)N([C@H](C)CO)C[C@H](C)[C@@H](CN(C)S(=O)(=O)c1ccccc1F)O2,0.934%
16,COc1ccc(-n2c(SC)nc(O)cc2=O)cc1,-1.49%
17,C[C@H]1CCCCO[C@H](CN(C)C(=O)Nc2ccccc2)[C@@H](C)CN([C@@H](C)CO)C(=O)c2cc(NC(=O)CCC(F)(F)F)ccc2O1,-7.05%
18,O=C(NCCNc1ccccc1[N+](=O)[O-])c1ccccc1F,62.1% (active)
19,CCN1CCN(C(=O)CSc2ccc(C)cc2)CC1,31%
20,N=c1c2c3c(sc2nc2n1CCCCC2)CCCC3,24.2%
21,Cc1ccc(NC(=S)Nc2ccc(F)cc2)cc1,9.65%
22,CC(=O)c1cccc(NC(=S)N2CCCC2)c1,3.72%

row,SMILES,reporter increase
1,O=C(C[C@@H]1C[C@@H]2c3cc(NC(=O)C4CCOCC4)ccc3O[C@@H]2[C@@H](CO)O1)NC1CCCCC1,5.22%
2,CCOC(=O)c1c(N)nn(C(=O)c2ccccc2)c1-c1ccccc1,-1.4%
3,O=C(CN1CCN(c2ccccc2F)CC1)c1ccc2c(c1)OCO2,14.1%
4,C[C@@H]1CN([C@@H](C)CO)S(=O)(=O)c2ccc(C#Cc3ccccc3)cc2O[C@@H]1CN(C)C(=O)C1CC1,-5.48%
5,COCC#Cc1cnc2c(c1)C(=O)N([C@H](C)CO)C[C@H](C)[C@H](CN(C)Cc1ccc(-c3ccccc3)cc1)O2,-4.32%
6,O=C(O)CC1=C(Nc2ccccc2)C(=O)N(c2ccccc2)C1c1ccc(Cl)cc1 (stereo not drawn),49.1% (active)
7,O=c1c2ccccc2nnn1CSc1nnnn1-c1ccccc1,57.4% (active)
8,CSCCNC(=O)c1ccc2nc(Cc3ccccc3F)oc2c1,70.4% (active)
9,CCCCOC(=O)c1[nH]c(C)c(C(=O)OC)c1C,78.5% (active)
10,O=C(NCc1ccccc1)C1CCN(C(=O)Cc2ccccc2)CC1,1.43%
11,Cc1ccc(CNC(=O)CCNC(=O)Cn2ccc3ccccc3c2=O)cc1,-7.21%
12,COc1ccccc1N1CCN(/N=C/c2ccc(O)cc2O)CC1,60.9% (active)
13,CCc1c(C)sc(NC(=O)c2cccs2)c1C(N)=O,57.1% (active)
14,COc1ccc(/C(C)=N/NC(=O)c2ccc3nc[nH]c3c2)cc1,-4.25%
15,CCCn1nnc(NC(=O)COc2ccc(CC)cc2)n1,-6.66%
16,Cc1noc(C)c1NC(=O)N[C@@H]1C=C[C@H](CC(=O)N2CCCCC2)O[C@H]1CO,-4.9%
17,CC(C)Cc1cc(C(=O)Nc2cc(Br)ccc2O)no1,30.6%
18,c1ccc2cc3[nH]c(CN4CCCCC4)nc3cc2c1,43.8% (active)
19,CCCNC(=O)[C@H]1[C@H](CO)[C@H]2Cn3c(ccc(C4=CCCC4)c3=O)[C@H]2N1C(=O)CC,-0.965%
20,CC1CCN(C(=O)c2ccc3c(=O)n4c(nc3c2)CCCCC4)CC1,10.6%
21,Cc1ccc(Cc2nc(-c3cccc(C)c3)no2)cc1,60.8% (active)
22,COc1ccccc1CNC(=O)C[C@@H]1C[C@H]2c3cc(NC(=O)CN(C)C)ccc3O[C@H]2[C@@H](CO)O1,0.071%

row,SMILES,reporter increase
1,C[C@H]1CN([C@@H](C)CO)C(=O)c2cc(NC(=O)Cn3cnnn3)ccc2O[C@H]1CN(C)C(=O)NC1CCCCC1,-0.29%
2,C[C@@H]1CN([C@H](C)CO)C(=O)c2cc(C#CC3CC3)cnc2O[C@H]1CN(C)C(=O)CC1CC1,3.96%
3,COc1cccc(-c2ccc3c(c2)O[C@@H](CN(C)Cc2ccncc2)[C@H](C)CN([C@H](C)CO)S3(=O)=O)c1,0.833%
4,O=C(Nc1ccc(N2CCOCC2)cc1)c1ccc(-c2ccccc2[N+](=O)[O-])o1,22.9% (active)
5,COc1ccc(CNC(=O)C[C@H]2C[C@H]3c4cc(NS(C)(=O)=O)ccc4O[C@H]3[C@@H](CO)O2)cc1,-3.21%
6,COc1cccc(NC(=O)C[C@@H]2CC[C@@H]3[C@H](COc4ccc(NC(=O)C5CCOCC5)cc4C(=O)N3C)O2)c1,1.18%
7,Cc1nonc1C1CCCN1C(=O)c1cc(COc2cccc(C(F)(F)F)c2)on1 (stereo not drawn),-1.7%
8,CCc1c(C)nc2cc(C)[nH]n2c1=O,-4.73%
9,COc1ccccc1OCCCC(=O)Nc1ccc2c(c1)OCCO2,4.46%
10,C[C@@H]1CN([C@@H](C)CO)C(=O)c2cc(NS(=O)(=O)c3ccccc3)ccc2O[C@@H](C)CCCCO[C@H]1CN(C)S(=O)(=O)c1cccs1,-5.79%
11,CCCNC(=O)Nc1ccc2c(c1)C(=O)N(C)C[C@H](OC)[C@H](C)CN(Cc1cccnc1)[C@@H](C)CO2,-1.39%
12,Cc1cc2c(=O)n(C)c(SCC(=O)c3cc4ccccc4o3)nc2s1,-5.28%
13,COCCCNC(=O)c1cccc2c(-c3ccc(O)c(OC)c3)coc12,12.3%
14,C[C@H](CO)N1C[C@H](C)[C@@H](CN(C)Cc2ccc(Oc3ccccc3)cc2)OCc2cn(nn2)CCCC1=O,0.422%
15,O=C(NC[C@@H]1N[C@@H](CO)[C@H]1c1ccc(-c2cccnc2)cc1)c1cccc(F)c1,5.54%
16,COc1ccc(NC(=O)Nc2ccc3c(c2)C(=O)N([C@@H](C)CO)C[C@@H](C)[C@H](CN(C)C(=O)CCC(F)(F)F)OCCCC[C@@H](C)O3)cc1,11%
17,O=C(NCC[C@H]1CC[C@H](NC(=O)C2CC2)[C@@H](CO)O1)c1cc(Cl)cc(Cl)c1,1.12%
18,COc1ccc(-c2nnc(SCC(=O)c3cccs3)o2)c(OC)c1,78.8% (active)
19,CCC(=O)Nc1ccc2c(c1)OC[C@@H](C)N(CC1CC1)C[C@H](C)[C@H](OC)CN(C)C2=O,2.9%
20,O=C(NCCc1ccc(F)cc1)c1ccc2nccnc2c1,-17.6%
21,O=C(/C=C/c1ccc(Cl)cc1Cl)NCc1ccco1,44.2% (active)
22,COc1cccc(NC(=O)COc2cccnc2[N+](=O)[O-])c1,20%

row,SMILES,reporter increase
1,COc1ccc(S(=O)(=O)N2CC[C@@H]3[C@@H](CO)Nc4ccc(C#Cc5cccnc5)cc4[C@@H]32)cc1,7.74%
2,O=C(OCc1ccccc1F)c1ccc2c(c1)OCCO2,58.2% (active)
3,COc1ccc(S(=O)(=O)N(C)C[C@H]2Oc3c(NS(=O)(=O)c4ccc(F)cc4)cccc3C(=O)N([C@H](C)CO)C[C@H]2C)cc1,0.834%
4,CO[C@H]1CN(C)C(=O)c2cc(NS(C)(=O)=O)ccc2OC[C@@H](C)N(C)C[C@@H]1C,0.827%
5,CO[C@H]1CN(C)C(=O)c2cc(NS(=O)(=O)CC(F)(F)F)ccc2OC[C@@H](C)N(Cc2nccs2)C[C@@H]1C,-3.43%
6,Cc1cccc(N2O[C@H]3C=CC2CCCC3)n1,56.9% (active)
7,O=C1c2ccccc2C(=O)N1CCCCCCN1C(=O)c2ccccc2C1=O,5.74%
8,COc1ccc(C(=O)COC(=O)C(O)c2ccccc2)c(OC)c1 (stereo not drawn),67.1% (active)
9,O=C(Cc1c(F)cccc1Cl)N1CCN(C(=O)c2ccco2)CC1,3.68%
10,O=C(C[C@H]1C=C[C@@H](NC(=O)C2CC2)[C@H](CO)O1)NCC1CC1,-2.61%
11,COc1cccc(S(=O)(=O)N(C)C[C@@H]2Oc3cc(C4=CCCCC4)ccc3S(=O)(=O)N([C@H](C)CO)C[C@H]2C)c1,-4.77%
12,CC(=O)c1ccc(N2Cc3ccccc3C2)cc1,23.9%
13,COCCN1CCN(C(=O)c2cc(COc3ccc(F)cc3Cl)on2)CC1,-1.67%
14,C[C@H]1CN([C@@H](C)CO)C(=O)c2cccc(NS(=O)(=O)c3ccc(F)cc3)c2O[C@@H]1CN(C)CC1CC1,-4.49%
15,C[C@H]1CCCCO[C@H](CN(C)C(=O)NC2CCCCC2)[C@@H](C)CN([C@@H](C)CO)C(=O)c2cc(NC(=O)Nc3ccc4c(c3)OCO4)ccc2O1,44.8% (active)
16,C/C=C/c1ccc([C@H]2[C@@H](CO)N(C(=O)Cc3ccncc3)[C@@H]2CNC(C)=O)cc1,-0.088%
17,O=C(Nc1ccc(Sc2ccc(Br)cc2)cc1)c1ccco1,30.7%
18,Cc1ccc(S(=O)(=O)N(C)C[C@@H]2OCCCC[C@@H](C)Oc3ccc(NC(=O)Nc4ccc(C(F)(F)F)cc4)cc3C(=O)N([C@@H](C)CO)C[C@@H]2C)cc1,1.3%
19,COc1cccc(C(=O)NNC(=O)c2cccc(F)c2)c1,46.1% (active)
20,COCC(=O)Nc1ccc2c(c1)C(=O)N(C)C[C@@H](OC)[C@H](C)CN(C(=O)CC1CC1)[C@H](C)CO2,0.458%
21,CC(=O)N1[C@@H](CO)[C@@H]2c3ccccc3N(S(=O)(=O)c3ccccc3)C[C@@H]21,0.543%
22,N#CC(=C1CCCC1)c1nc(-c2ccc(Cl)cc2)cs1,58.5% (active)
